# Results: PubChem BioAssay AID504582 (Broad Institute, 2011)
# About 2,300 (0.68%) of roughly 340,000 compounds were called active. No stated cut-off is given here; in the data, active means growth rescue above about 28% (passing the limit was not always enough); inconclusive means no clear call, values can overlap the other calls. What follows is part of a selection rich in actives, with near analogues and random picks from the rest.
# Test: rescue of yeast from PfHsp40 toxicity, primary screen, S. cerevisiae, ATP luminescence (AID 504582);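 further: yeast W303a lacking pdr1 and pdr3 grown in galactose medium; growth measured after three days at 30 °C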
# Settings: S. cerevisiae expressing PfHsp40, growth rescue, at 12.5 µM, stronger effect = higher value
row,Compound,growth rescue
1,CCOC(=O)Cc1csc(SCC(=O)Nc2ccc(C)cc2F)n1,0.85% (inactive)
2,CN(C(=O)c1ccc(NC(=O)Cc2cccc(NC(=O)C3CCN(C(=O)c4ccccc4)CC3)c2)cc1)C1CC1,-0.0305% (inactive)
3,Cc1cccc(NC(=O)c2cccc(C(=O)Nc3cccc(C)c3C)n2)c1C,-0.654% (inactive)
4,CN(c1ccc(C(=O)NCCC2=CCCCC2)cc1)S(C)(=O)=O,-0.452% (inactive)
5,COc1ccc(NC(=O)C/C(C)=N/NC(=O)c2cnccn2)cc1Cl,-1.24% (inactive)
6,CN(C)Cc1c(O)ccc2c(=O)c(-c3ccccc3Cl)coc12,-1.86% (inactive)
7,Cc1ccc2[nH]c(=O)c(CN(CCCN(C)C)C(=O)Nc3cccc(Cl)c3)cc2c1,-0.771% (inactive)
8,Cc1ccc(-c2nc(CSCC(=O)NC3CCN(Cc4ccccc4)CC3)c(C)o2)cc1,0.251% (inactive)
9,COc1cccc(NC(=O)C2CCCN2C(=O)OCc2ccccc2)c1 (centres undefined),0.607% (inactive)
10,Cc1ccoc1C(=O)Nc1cccc(Oc2ccccc2)c1,372% (active)
11,COC(=O)C1CCCCN1C(=O)c1ccc(OC2CCN(C(C)=O)CC2)c(OC)c1 (centres undefined),1.77% (inactive)
12,Cn1c(CCc2ccccc2)nnc1SCC(N)=O,0.061% (inactive)
13,CCN(C(=O)C1CCCN(c2nc(-c3ccc(OC)cc3)no2)C1)c1ccc(OC)cc1 (centres undefined),61.7% (active)
14,O=C(NN1C(=O)C2CCCCC2C1=O)c1ccco1 (centres undefined),-1.05% (inactive)
15,O=C(O)c1ccc(N/N=C/c2cn(-c3ccccc3)nc2-c2cccs2)cc1,0.668% (inactive)
16,CC(=O)Nc1nc(N(C)C)nc(N(C)C)n1,1.85% (inactive)
17,CCCCOC(=O)c1ccc(N2C(=O)CC(N3CCN(C/C=C/c4ccccc4)CC3)C2=O)cc1 (centres undefined),0.282% (inactive)
18,Cc1ccccc1CSCCNC(=O)c1ccc(Cl)c(S(=O)(=O)N2CCOCC2)c1,1.98% (inactive)
19,COc1ccccc1C1CCN(C(=S)Nc2ccc(Br)cc2)CC1,41.2% (active)
20,NS(=O)(=O)c1ccc(CCNC(=O)c2ccc(Cl)c(S(=O)(=O)N3CCCCCC3)c2)cc1,0.571% (inactive)
21,CCCCCC(O)c1cccc(OCc2ccc3ccccc3n2)c1 (centres undefined),57.6% (active)
22,O=C(Cn1c(NCCO)nc2ccccc21)c1ccc(Cl)cc1Cl,0.311% (inactive)
23,O=C(O)c1c(NC(=O)N2CCCC2)sc2c1CCCC2,232% (active)
24,CCN([C@H](CO)C(C)C)S(=O)(=O)c1ccccc1Br,-0.487% (inactive)

row,Compound,growth rescue
1,CSc1nccc(NC(=O)c2ccc(C(C)(C)C)cc2)n1,733% (active)
2,O=C(O)c1cc2ccccc2c(=O)s1,-1.29% (inactive)
3,CCc1ccc(C(=O)NNC(=O)C2CCN(c3ncnc4sc(C)c(C)c34)CC2)cc1,4.88% (inactive)
4,O=C(NCCCN1CCOCC1)c1cc(-c2cccc(O)c2)on1,44.1% (active)
5,c1ccc(-c2nccc(-c3ccc(-n4cnc5ccccc54)cc3)n2)nc1,3.45% (inactive)
6,O=C(/C=C/c1ccccc1)Oc1coc(CSc2ncccn2)cc1=O,1.58% (inactive)
7,CCc1cc2c(=O)c(-c3ccon3)c(N)oc2cc1OC,-0.783% (inactive)
8,CSCCC(NC(=O)COc1ccccc1)C(=O)OCCOc1ccc(F)cc1 (centres undefined),-0.578% (inactive)
9,Cc1ccc(S(=O)(=O)NCC(=O)N(CC(=O)NC(C)(C)C)Cc2cccs2)cc1,-1.96% (inactive)
10,COc1ccc(N)c(C)c1,-0.552% (inactive)
11,CCCC1CCC(=NNC(=S)NCCc2ccccc2)CC1 (centres undefined),1.29% (inactive)
12,O=C(OCCN=C1NS(=O)(=O)c2ccccc21)c1cccc([N+](=O)[O-])c1,0.884% (inactive)
13,C#CCOCCOCCOCCNc1nc(N2CCN(C(=O)[C@H](CCCN=C(N)N)n3cc(C(N)[C@@H](C)CC)nn3)CC2)nc(N2CCN(C(=O)[C@H](CO)n3cc([C@@H](N)C(C)C)nn3)CC2)n1 (some centres undefined),-0.354% (inactive)
14,CCCc1nc(SCC(=O)Nc2ccc(S(=O)(=O)N(C)C)cc2)c2ccccc2n1,56.5% (active)
15,CC(Oc1ccc2ccccc2c1)C(=O)NNC(=S)NC(=O)c1ccco1 (centres undefined),58.8% (active)
16,O=C(O)c1cc2c(cc1NC(=O)c1c(F)cccc1Cl)OCCCO2,-1.32% (inactive)
17,CN(C)CC(O)COc1ccc(C(C)(C)c2ccc(OCC(O)CN(C)C)cc2)cc1 (centres undefined),26.9% (active)
18,COc1cc2c(cc1OC)C(C)N(S(=O)(=O)c1cnc(Cl)c(Cl)c1)CC2 (centres undefined),1.43% (inactive)
19,COC(=O)C(C(=O)Nc1cccc(C)n1)C1CCCCCC1 (centres undefined),-0.474% (inactive)
20,O=S(=O)(c1cccc2nonc12)N1CCN(c2cccc(Cl)c2)CC1,1.52% (inactive)
21,O=C(Nc1ccc2sc3ccccc3c(=O)c2c1)c1ccccc1Cl,-0.178% (inactive)
22,O=C(Nc1cccc([N+](=O)[O-])c1)Nn1cnnc1,0.084% (inactive)
23,CCCC(NC(=O)c1ccco1)c1nc2ccccc2[nH]1 (centres undefined),-0.136% (inactive)
24,COc1ccc(OC)c(C(=O)c2ccc(C(=O)N3CCN(Cc4csc(C)n4)CC3)cc2)c1,-1.18% (inactive)

row,Compound,growth rescue
1,Cc1ccc(OCC(O)CN2CCN(CC(O)COc3ccc(C)cc3Cl)CC2)c(Cl)c1 (centres undefined),65.8% (active)
2,CSc1ncccc1C(=O)NCc1ccccc1Cl,1.68% (inactive)
3,COc1ccc(C(=O)Nc2ccccc2C(=O)N/N=C/c2ccc(O)c(OC)c2)cc1,40.9% (active)
4,CCCCC(C(=O)NC(C)(C)C)N(Cc1ccccc1)C(=O)c1snc(C(N)=O)c1N (centres undefined),59.5% (active)
5,CC1CCCN(CC(O)COCc2ccccc2)C1 (centres undefined),-0.272% (inactive)
6,Cc1onc(-c2ccccc2)c1C(=O)N=C(N)c1ccc(Cl)cc1,-1% (inactive)
7,COc1cccc(C(O)c2nc3ccccc3n2C)c1 (centres undefined),-0.645% (inactive)
8,Cc1c(NS(=O)(=O)c2cc(C(=O)NCCc3ccc(F)cc3)cc(Cl)c2Cl)c(=O)n(-c2ccccc2)n1C,-0.709% (inactive)
9,COc1ccc(OC(C)C(=O)Nc2cccnc2)cc1 (centres undefined),-0.665% (inactive)
10,CCOc1ccc(NS(=O)(=O)c2ccc(C)c(C(N)=O)c2)cc1,-1.27% (inactive)
11,O=S(=O)(NCCc1ccccc1)c1ccccc1,-1.03% (inactive)
12,O=C(NNc1cc(Cl)ccc1Cl)c1cccnc1Cl,0.035% (inactive)
13,COc1ccc(C(=O)N(C)CC(O)c2ccccc2)cc1OC1CCN(C(C)=O)CC1 (centres undefined),2.54% (inactive)
14,COC(=O)C1=NNC2(c3ccc(C)cc3)C(=O)N(c3cccc(C)c3C)C(=O)C12 (centres undefined),-0.596% (inactive)
15,Cc1ccc2c(c1)C(c1ccccc1)N(C(=O)c1ccc(S(=O)(=O)N3CCOCC3)cc1)CC(=O)N2 (centres undefined),72.7% (active)
16,COc1ccc(C(=O)Nc2sc(C)c(C)c2CN2CCOCC2)cc1,0.992% (inactive)
17,Cc1ccc2c(C)c(C(=O)N(C)CCC3CCCCO3)oc2c1C (centres undefined),15.7% (inactive)
18,O=C(CSc1ccc(-c2ccc(-n3cccn3)cc2)nn1)Nc1ccc([N+](=O)[O-])cc1,0.191% (inactive)
19,COC(=O)c1cccc([N+](=O)[O-])c1CS(=O)(=O)c1ccc(C)cc1,-1.34% (inactive)
20,O=C(NCCCCO)C(F)(F)C(F)(F)C(F)(F)C(=O)NCCCCO,-1.94% (inactive)
21,O=C(NCCc1ccccc1)Oc1ccc(Cl)cc1,-0.082% (inactive)
22,COc1cc(/C=N/O)cc(Br)c1OCc1cccc(Cl)c1,157% (active)
23,CCc1ccc(OCC(=O)OCC(=O)c2c(N)n(C)c(=O)n(C)c2=O)cc1,1.51% (inactive)
24,O=C(Nc1ccc2ccccc2c1)/C(=C\c1ccc2c(c1)OCO2)NC(=O)c1ccco1,0.409% (inactive)

row,Compound,growth rescue
1,Nc1[nH]c(=S)nc2nc(-c3ccccc3)c(-c3ccccc3)nc12,38.7% (active)
2,CCOC(=O)CCNC(=O)N1CCCC(C(=O)c2ccccc2SC)C1 (centres undefined),-0.934% (inactive)
3,NC(=O)C1CCN(C(=O)c2cn(-c3ccccc3)nc2-c2cccnc2)CC1,-1.23% (inactive)
4,O=C(Nc1nnc(-c2ccc(Cl)cc2)o1)c1ccccc1Br,92.7% (active)
5,Oc1ccccc1C1=NN(c2ccccc2)C(c2ccccc2)C1 (centres undefined),134% (active)
6,CCN(/N=C/c1ccc(N(C)C)cc1)c1nc2ccccc2[nH]1,0.687% (inactive)
7,COc1ccc(C(=O)NC(=S)NNC(=O)CCc2ccccc2)cc1,277% (active)
8,Cc1ccc(NC(=O)CN(C)C(=O)COC(=O)C(C)(C)Oc2ccc(Cl)cc2)cc1,-0.952% (inactive)
9,CC/C(=N\NC(=O)c1ccccc1O)c1c(O)n(Cc2ccccc2)c(=O)[nH]c1=O,44.8% (active)
10,COc1ccc(OCc2ccc(-c3nc4ccccc4c(=O)n3N)o2)cc1,0.704% (inactive)
11,CC(=O)c1ccc(S(=O)(=O)Nc2ccc(C(=O)NCC(c3ccccc3)N(C)C)cc2)cc1 (centres undefined),0.039% (inactive)
12,CC(C)(C)c1ccc(OC2=CS(=O)(=O)c3ccccc32)cc1,6.99% (inactive)
13,O=C(c1noc2c1CCCC2)N1CCc2ccccc2C1,-0.161% (inactive)
14,Cn1cccc1/C=N/NC(=O)c1ccc(OC(F)(F)C(F)F)cc1,-1.34% (inactive)
15,Cc1cccc(N2CCN(C(=O)CN(C)S(=O)(=O)c3ccc4c(c3)CCC(=O)N4)CC2)c1C,-1.62% (inactive)
16,Cc1cc(C)n(CC(O)COc2ccc(C(C)(C)C)cc2)n1 (centres undefined),0.193% (inactive)
17,COc1ccnc(Oc2ccccc2)c1-c1ncn[nH]1,-2.24% (inactive)
18,C/C(=N/Nc1nc(-c2ccccc2)c(CC(=O)O)s1)c1ccccc1,-0.261% (inactive)
19,CC(C)(C)OC(=O)C[C@@H]1C/C=C\C[C@@H](CC(=O)N[C@H](CO)Cc2ccccc2)C(=O)NCCOC1=O,-0.196% (inactive)
20,COC(=O)C1(C)NC(c2ccccc2OC)C2C(=O)N(c3ccccc3)C(=O)C21 (centres undefined),-1.44% (inactive)
21,O=C(NCCCN1CCCC1=O)c1ccc(S(=O)(=O)Nc2ccccc2)cc1,-0.823% (inactive)
22,Cc1ccc2c(c1)N(CC(=O)N1CCOCC1)C(=O)CO2,-0.417% (inactive)
